This passage reports growth results from PubChem BioAssay (NCI).

The panel holds about 83,000 compounds, 20% with a hit somewhere; the sample as a whole holds those more often.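 96-well plates, one dose, 48 hours. Percent growth reported; active if below 10.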 Values without a mark were called inactive. Active and inactive are the calls of the source.

Test systems include NCI-H23 lung; NCI-H226 lung; NCI-H322M lung; HOP-62 NSCLC; NCI-H460 lung; HOP-92 NSCLC; NCI-H522 lung; A549/ATCC NSCLC; 786-0 renal; COLO 205 colon; DU-145 prostate; K-562 leukemia; MALME-3M melanoma; MDA-MB-231 breast; RXF 393 renal; SF-268 CNS; SF-295 CNS; SF-539 CNS; UACC-257 melanoma; M14 melanoma.
What all share (assay): NCI-60 one-dose screen, 48 h (100 = growth as untreated, 0 = no growth, -100 = all killed)
Common to all, as to conditions: 10 µM unless noted

Regarding `CCCCCOC(=O)c1ccccc1O`, the growth is 112% in the assay on NCI-H23 lung; 97.8% in the assay with NCI-H226 lung; 101% in the assay on NCI-H322M lung; 85.4% in the assay with HOP-62 NSCLC; 108% with NCI-H460 lung; 88% in the assay on HOP-92 NSCLC. In addition, the growth in the assay on NCI-H522 lung is 87.4%; in the assay with A549/ATCC NSCLC it was 96.2%; with 786-0 renal, 94.4%; in the assay on COLO 205 colon, 120%; with DU-145 prostate, 107%; in the assay with K-562 leukemia, 99.9%. Also, the growth in the assay with MALME-3M melanoma is 109%; in the assay on MDA-MB-231 breast, 110%; in the assay on RXF 393 renal, 123%; in the assay with SF-268 CNS, 105%; in the assay with SF-295 CNS, 98%; with SF-539 CNS it was 99.7%. Further, the growth with UACC-257 melanoma was 94.3%; in the assay on M14 melanoma, 97.4%.

For `CC[C@]12C=CCN3CC[C@@]4(c5cc(NC(=O)CCC(=O)O[C@H]6CC[C@H]7[C@@H]8CC[C@H]9CC(=O)CC[C@]9(C)[C@H]8CC[C@]67C)c(OC)cc5N(C)[C@H]4[C@@](O)(C(=O)OC)[C@@H]1OC(C)=O)[C@@H]32`, the growth was 89.7% in the assay with NCI-H23 lung; 70.9% in the assay on NCI-H226 lung; 99% in the assay on NCI-H322M lung; 95.6% in the assay on HOP-62 NSCLC; 64.5% in the assay with NCI-H460 lung; 52.4% in the assay on HOP-92 NSCLC. In addition, the growth with NCI-H522 lung was 63.6%; with A549/ATCC NSCLC, 56.7%; in the assay on 786-0 renal it was 74.7%; with COLO 205 colon, 69.1%; with DU-145 prostate it was 86.8%; with K-562 leukemia, 41.7%. Also, the growth was 77.7% in the assay with MALME-3M melanoma; 83% in the assay on MDA-MB-231 breast; 66.2% with RXF 393 renal; 74.3% in the assay on SF-268 CNS; 68.4% in the assay on SF-295 CNS; 74.1% with SF-539 CNS. For the same compound, the growth with UACC-257 melanoma was 94.5%; in the assay on M14 melanoma, 67.5%.

Regarding `CSc1nc(-c2ccc(F)cc2)c(C#N)c(N2CCOCC2)n1`, the growth in the assay with NCI-H23 lung was 101%; in the assay with NCI-H226 lung, 80%; in the assay with NCI-H322M lung, 92.6%; with HOP-62 NSCLC it was 97.3%; in the assay with NCI-H460 lung, 102%; with HOP-92 NSCLC, 73.9%. For the same compound, the growth with NCI-H522 lung is 90.1%; in the assay on A549/ATCC NSCLC it was 88.6%; in the assay on 786-0 renal, 93.7%; in the assay with COLO 205 colon, 106%; in the assay with DU-145 prostate, 101%; with K-562 leukemia, 92.9%. In addition, the growth with MALME-3M melanoma is 116%; in the assay on MDA-MB-231 breast it was 92.5%; in the assay with RXF 393 renal it was 91.3%; in the assay with SF-268 CNS, 93.5%; with SF-295 CNS, 92.2%; in the assay on SF-539 CNS it was 94.9%. Further, the growth with UACC-257 melanoma is 91.9%; with M14 melanoma it was 107%.

As to `O=C(Nc1ccc2ncnc(Nc3ccc(F)c(Cl)c3)c2c1)c1ccccc1`, the growth with NCI-H23 lung is 74.6%; in the assay with NCI-H226 lung, 72.2%; with NCI-H322M lung it was 27.2%; with HOP-62 NSCLC it was 72.3%; with NCI-H460 lung, 30.4%; with HOP-92 NSCLC, 97.2%. For the same compound, the growth was 55.6% with NCI-H522 lung; 50.4% in the assay on A549/ATCC NSCLC; 47.7% in the assay with 786-0 renal; 97.3% with COLO 205 colon; 36.1% in the assay on DU-145 prostate; 69.4% with K-562 leukemia. For the same compound, the growth in the assay with MALME-3M melanoma is 90.4%; in the assay on MDA-MB-231 breast, 79.8%; in the assay with RXF 393 renal it was 73.1%; in the assay with SF-268 CNS, 67.1%; in the assay on SF-295 CNS, 82%; with SF-539 CNS it was 78.6%. The figures for the growth in the assay on UACC-257 melanoma and in the assay with M14 melanoma were 96.8% and 90.1%, respectively.

With `C=C1C(=O)O[C@H]2[C@H]1CC/C(COC(=O)c1cc3ccccc3o1)=C\CC[C@@]1(C)O[C@@H]21`, the growth is 32.8% in the assay on NCI-H23 lung; 45.6% in the assay on NCI-H226 lung; 78.1% in the assay with NCI-H322M lung; 42.7% in the assay with HOP-62 NSCLC; 42.2% with NCI-H460 lung; -52.7% (active) in the assay on HOP-92 NSCLC. The growth is -58.2% (active) with NCI-H522 lung; 51.4% in the assay on A549/ATCC NSCLC; -19.1% (active) in the assay with 786-0 renal; -65.6% (active) in the assay with COLO 205 colon; -24.2% (active) in the assay with DU-145 prostate; -2.5% (active) in the assay with K-562 leukemia. The growth in the assay with MALME-3M melanoma is -70.3% (active); in the assay on MDA-MB-231 breast, -38.8% (active); in the assay on RXF 393 renal it was -83.4% (active); with SF-268 CNS it was 4.87% (active); in the assay with SF-295 CNS, 74.8%; in the assay with SF-539 CNS, -40.7% (active). In addition, the growth with UACC-257 melanoma was 40.5%; with M14 melanoma it was -53.9% (active).

For `CCOC(=O)c1c(C)nc2c(c1N)/C(=C/c1ccccn1)C(=O)N2Cc1ccccc1`, the growth was 23.6% with NCI-H23 lung; 44.4% with NCI-H226 lung; 62.7% in the assay with NCI-H322M lung; -8.66% (active) in the assay on HOP-62 NSCLC; 4.8% (active) in the assay on NCI-H460 lung; 30.5% in the assay with HOP-92 NSCLC. For the same compound, the growth in the assay on NCI-H522 lung was 0.177% (active); in the assay with A549/ATCC NSCLC, 44.6%; in the assay on 786-0 renal, -64.8% (active); in the assay with COLO 205 colon, -42.7% (active); in the assay on DU-145 prostate, 12.6%; with K-562 leukemia it was -16% (active). The growth is 31.4% in the assay with MALME-3M melanoma; 14.1% in the assay on MDA-MB-231 breast; -76.4% (active) in the assay on RXF 393 renal; 16.7% in the assay with SF-268 CNS; 65.6% in the assay on SF-295 CNS; 11.1% in the assay with SF-539 CNS. In addition, the growth in the assay on UACC-257 melanoma is 35.1%; with M14 melanoma it was 0.865% (active).

With `Oc1c(CCl)cc(Cl)cc1Cc1cc(Cl)cc(Cc2cc(Cl)cc(CCl)c2O)c1O`, the growth in the assay with NCI-H23 lung was 5.68% (active); in the assay with NCI-H226 lung it was 32.4%; in the assay on NCI-H322M lung, 4.12% (active); with HOP-62 NSCLC, 57.2%; with NCI-H460 lung it was 11.9%; in the assay on HOP-92 NSCLC, -18.3% (active). For the same compound, the growth was -10.9% (active) in the assay with NCI-H522 lung; 46.5% with A549/ATCC NSCLC; 55.3% in the assay with 786-0 renal; 68.3% in the assay on COLO 205 colon; 44% in the assay with DU-145 prostate; 7.26% (active) in the assay on K-562 leukemia. In addition, the growth with MALME-3M melanoma was 27.9%; in the assay on MDA-MB-231 breast it was 40.2%; with RXF 393 renal, 45.4%; with SF-268 CNS it was 17.1%; in the assay on SF-295 CNS it was 62.7%; with SF-539 CNS it was 40.7%. Also, the results for the growth in the assay with UACC-257 melanoma and in the assay with M14 melanoma were 36.1% and 27.1%, respectively.

Turning to `COc1ccc2cc(/C=C3\N=C(c4cc(OC)c(OC)c(OC)c4)OC3=O)c(OC)nc2c1`, the growth with NCI-H23 lung is 101%; in the assay with NCI-H226 lung, 107%; with NCI-H322M lung it was 107%; in the assay on HOP-62 NSCLC, 88.9%; in the assay with NCI-H460 lung it was 111%; in the assay with HOP-92 NSCLC it was 97.7%. Also, the growth in the assay on NCI-H522 lung was 82.3%; in the assay on A549/ATCC NSCLC it was 96.7%; with 786-0 renal it was 100%; with COLO 205 colon, 117%; with DU-145 prostate it was 110%; in the assay with K-562 leukemia, 90.1%. Moreover, the growth in the assay on MALME-3M melanoma was 104%; in the assay on MDA-MB-231 breast it was 91.5%; with RXF 393 renal, 119%; in the assay with SF-268 CNS, 98.2%; with SF-295 CNS, 98.7%; in the assay with SF-539 CNS, 101%. For the same compound, the growth is 95.5% in the assay with UACC-257 melanoma and 111% in the assay on M14 melanoma.
